RORgamma inh = inhibitors of mouse ROR gamma transcriptional activity; AID 2551; 310,000 compounds, 5.4% hits; Potency, µM (series often up to 53.6 µM), inactives show at the highest dose activity change, negative = inhibition, hits mostly inhibitors; Drosophila S2 Gal4-RORgamma UAS-luciferase reporter, 20 h; further: nearly all actives have a fitted effect of over 60% in size
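Stable Schneider cell line, Gal4 DNA-binding domain fused to ROR gamma, UAS-luciferase. Cmpd 1 hr RT → CuSO4 700 uM final → 20 hr RT → luciferase reagent 10 min → luminescence.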
DT40 TDP1 no CPT = qHTS for Inhibitors of human tyrosyl-DNA phosphodiesterase 1 (TDP1): qHTS in cells in absence of CPT; DT40 Tdp1-/- hTDP1 cells, no CPT, ATP luminescence, 48 h; Potency, µM (series often up to 46.2 µM), for the others: at the top dose activity change, negative = growth inhibition, hits mostly inhibitors; 420,000 compounds, 15% hits; further: nearly all actives have a fitted effect of over 55% in size
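DT40 Tdp1-/-;hTDP1 cells, no CPT (DMSO vehicle only), 400 cells/well; compounds pin-transferred; ≥48 hr, 37 °C; CellTiter-Glo 30 min RT dark, luminescence read.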
VP16 counter = counter-screen for ROR gamma inhibitors: Gal4-VP16 reporter; Potency, µM (titrated, usually from 53.6 µM), for inactives: at the top dose activity, negative = inhibition, most hits filed as inhibitors; AID 2546; 310,000 compounds, 3.5% hits; Drosophila S2 Gal4-VP16 UAS-luciferase, luminescence, 20 h;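 further: Gal4-VP16 expression switched on by copper sulfate through the metallothionein promoter; nearly all actives have a fitted effect of over 50% in size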
TDP1 cell CPT = growth inhibition of DT40 Tdp1-/-;hTDP1 cells with camptothecin (screen for TDP1 inhibitors). AID 686979. 420,000 compounds, 12% hits. Potency, µM (highest dose often 46.2 µM), for the others: top-dose activity change, negative = growth inhibition, actives largely listed as inhibitors. chicken DT40 Tdp1-/-;hTDP1 cells + 20 nM CPT, ATP luminescence, 48 h; further: nearly all actives have a fitted effect of over 55% in size
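Cell growth measured by CellTiter-Glo luminescence after a minimum 48 h, 37 C compound exposure with 20 nM CPT in Tdp1-knockout DT40 cells stably expressing hTDP1, seeded 400/well; qHTS titration format.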
TDP1 inh = inhibitors of human tyrosyl-DNA phosphodiesterase TDP1; Potency, µM (series often up to 130 µM), inactives show at the top dose activity change, negative = inhibition, actives largely listed as inhibitors; 350,000 compounds, 0.28% hits; recombinant TDP1, AlphaScreen DNA substrate cleavage; Q9NUW8; further: nearly all actives have a fitted effect of over 40% in size
Target sequence (Q9NUW8 whole entry, looked up): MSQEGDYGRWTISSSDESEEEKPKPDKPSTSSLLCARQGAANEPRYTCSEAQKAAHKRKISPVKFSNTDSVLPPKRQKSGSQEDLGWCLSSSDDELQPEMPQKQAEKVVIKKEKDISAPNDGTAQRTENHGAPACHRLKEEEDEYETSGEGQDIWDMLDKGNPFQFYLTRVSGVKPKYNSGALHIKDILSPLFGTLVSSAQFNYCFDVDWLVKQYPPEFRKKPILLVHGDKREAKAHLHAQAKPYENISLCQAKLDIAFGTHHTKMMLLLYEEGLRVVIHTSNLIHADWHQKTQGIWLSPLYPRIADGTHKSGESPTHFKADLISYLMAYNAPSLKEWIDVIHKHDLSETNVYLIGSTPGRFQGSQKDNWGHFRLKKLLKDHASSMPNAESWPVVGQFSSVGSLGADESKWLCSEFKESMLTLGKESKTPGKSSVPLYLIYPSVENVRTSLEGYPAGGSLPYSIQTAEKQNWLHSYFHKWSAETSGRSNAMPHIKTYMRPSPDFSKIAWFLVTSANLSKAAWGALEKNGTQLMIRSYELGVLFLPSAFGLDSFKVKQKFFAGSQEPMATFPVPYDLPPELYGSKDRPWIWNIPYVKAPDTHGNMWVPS
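Compounds were preincubated with Tdp1 (1 nM final) for 15 min at room temperature before substrate (15 nM final) started a 5 min reaction; beads (10 ug/ml final) were then added for 10 min before AlphaScreen detection.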
Starred values were filed as active, the others as inactive; ? = inconclusive; · = no result given; [ ] = another dose, or the depositor's remark. The list is not random: actives were taken first. Their share in the collection is about 19%. The call rests on the fitted dose curve; in most records, active means well fitted curve in the direction sought with a large enough effect; inconclusive means small, poorly fitted or top-dose-only effect, or another doubt; inactive means no such curve, though single readings can be large; an effect the other way counts as inactive or inconclusive. On the % scale 0 is the no-effect control and ±100 the full control effect; potency means the concentration at half of the fitted maximal effect.

SMILES	RORgamma inh	DT40 TDP1 no CPT	VP16 counter	TDP1 cell CPT	TDP1 inh
CCNC(=S)N=Nc1c(O)n(Cc2ccc(Cl)cc2)c2ccccc12	4.5µM*	?	?	16µM*	10%
CNC(=O)C1Cc2c(-c3cccc(F)c3)ccnc2O1 (stereo not drawn)	·	4%	·	-11%	·
C=CCOc1ccc(C2NC(=O)NC(C)=C2C(=O)OC)cc1 (stereo not drawn)	19%	-24%	-7%	?	7%
Cc1ccc(-n2c(O)c(C=Nc3ccc4c(c3)OCO4)c3ccccc3c2=O)cc1C	-11%	?	-3%	7.3µM*	4%
O=[N+]([O-])c1ccc(/C=N/Nc2nc3ccccc3o2)cc1	-24%	17%	-4%	0%	·
C[C@@H]1COC(=O)[C@H](NC(=O)OCC2c3ccccc3-c3ccccc32)C/C=C\C[C@@H](CC(=O)N(CCO)Cc2ccccc2)C(=O)N1	·	15µM*	·	9.2µM*	-5%
COc1ccc(C(C)=O)cc1CSc1nc2cc(Cl)ccc2o1	-13%	-30%	-1%	-18%	-2%
Cc1ccc2cc(CN(CC3CCCO3)C(=S)Nc3ccccc3)c(=O)[nH]c2c1C (stereo not drawn)	-45%	2.6µM*	-24%	2.9µM*	3%
O=C(O)C1CCN(c2nc(-c3ccccc3)c3cc(Br)ccc3n2)CC1	-29%	?	-4%	-8%	·
O=C(N/N=C\c1cccc(Cl)c1)c1n[nH]c2c1CCCC2	-15%	-27%	?	4%	3%
CCc1nc2c(c(=O)c3ccccc3n2C)c(=O)n1-c1ccc(F)cc1	10%	?	-16%	-7%	-1%
COc1ccccc1N1CCN(C(=O)CCc2ccc(S(=O)(=O)NCC(C)C)cc2)CC1	?	23µM*	16%	?	2%
CC(c1ccccc1)N1CCN(C(=O)CCl)CC1 (stereo not drawn)	-34%	18µM*	21%	12µM*	7%
Cc1ccc2[nH]c3c(c2c1)CCCC3NC(=O)CCl (stereo not drawn)	-15%	2.3µM*	?	6.5µM*	·
COC(=O)c1ccc(NC(=O)Cn2nnc(-c3cccs3)n2)cc1	18%	?	3%	-10%	4%
COc1ccc2sc(C)[n+](C)c2c1	7%	18µM*	9%	?	0%
COc1cc(NC(=O)CN2c3cccc4cccc(c34)S2(=O)=O)cc(OC)c1OC	-75%	21µM*	?	?	3%
COc1cc(/C=C/c2onc(C)c2[N+](=O)[O-])cc(OC)c1OC	·	-21%	·	7%	·
CCOC(=O)CC(=O)CSc1nc(-c2cccnc2)ccc1C#N	-4%	3.5µM*	4%	?	0%
COc1cnc(-c2ccccn2)nc1Oc1ccc(F)cc1F	5.6µM*	3.7µM*	?	10µM*	6%
O=C(CSc1nc2c([nH]c3ccccc32)c(=O)n1-c1ccc(Cl)cc1)N1CCCC1	·	-1%	·	-6%	-11%
O=C(Nc1cc(C(F)(F)F)cc(C(F)(F)F)c1)c1ccc(Cn2cc(C(F)(F)F)ccc2=O)cc1	?	16µM*	-6%	21µM*	8%
Cc1ccc(C(=O)N/C(N)=N/c2nc3ccccc3o2)cc1	-28%	?	0%	?	3%
COc1ccc(CCCCCCOCc2ccccc2)cc1	·	15%	·	-3%	20µM*
Oc1c(N=NC(=S)Nc2ccccc2F)c2ccccc2n1Cc1ccc(Cl)cc1	4µM*	5.8µM*	-14%	4.6µM*	3%
SMILES	RORgamma inh	DT40 TDP1 no CPT	VP16 counter	TDP1 cell CPT	TDP1 inh
NS(=O)(=O)c1ccc(NC(=O)c2ccc(Cl)c(S(=O)(=O)NCc3ccco3)c2)cc1	·	-24%	·	?	1%
COc1ccc(C(=O)Nc2ccccc2N2CCOCC2)cc1Br	18µM*	?	-21%	?	4%
COCCCNC(=O)c1cc2c(-c3ccc(Cl)cc3)nn(C)c2s1	-2%	?	-19%	?	1%
CC1=C(C(=O)OCCOC(C)C)C(c2cc3c(cc2Br)OCO3)CC(=O)N1 (stereo not drawn)	5%	?	-7%	16µM*	0%
Cc1ccc(N(C(=O)CNC(=O)c2ccco2)C(C(=O)NCC2CCCO2)c2ccccc2)cc1C (stereo not drawn)	8%	21µM*	3%	-29%	·
CC(C)(C)n1nnnc1C(c1cccc(C#N)c1)N1CCCc2ccccc21 (stereo not drawn)	3%	?	-16%	4%	8%
COC(=O)[C@H](Cc1ccccc1)NC(=O)NC(C)CCc1ccccc1 (stereo partly drawn)	11%	11%	9%	8%	·
Cc1ccc(OCC(=O)NC2CCS(=O)(=O)C2)c([N+](=O)[O-])n1 (stereo not drawn)	·	?	·	2%	-8%
Cc1cc(NCC(=O)Nc2ccc(C)c(S(=O)(=O)N3CCOCC3)c2)ccc1Br	·	18µM*	·	?	·
CC(=O)CSc1nc2cc3c(cc2cc1C#N)OCCO3	42%	?	-5%[10 µM]	15µM*	5%
Cc1ccc(CSC2=Nc3ccccc3C3=NC(CCC(=O)NC4CCCCC4)C(=O)N23)cc1 (stereo not drawn)	·	?	·	23µM*	6%
CCN(Cc1ccc(C#CCCO)cc1)CC1CCCN(CCc2cccc(OC)c2)C1 (stereo not drawn)	-2%	21µM*	-1%	?	·
CCC(C)NC(C(=O)Nc1ccc(Cl)c([N+](=O)[O-])c1)c1ccccc1 (stereo not drawn)	-11%	16µM*	-18%	?	-3%
O=C(CSc1ncnc2ccccc12)c1ccco1	?	21µM*	?	?	-2%
CCOc1ccccc1NC(=O)CN1CCN(C(=O)C2CCCO2)CC1 (stereo not drawn)	-37%	-11%	7%	5%	0%
Cc1ccc(OCC(=O)N/N=C/c2ccccc2)c([N+](=O)[O-])c1	-3%	-18%	1%	9%	6%
COc1ccc(OC)c(/C=C/C(=O)OCC(=O)N2CCCC2)c1	·	-4%	·	-1%	0%
N#Cc1cccc(NC(=O)CCNS(=O)(=O)c2ccc3[nH]c(=O)oc3c2)c1	-10%	15%	-2%	2%	1%
CCOC(=O)c1cnc2c(cnn2C)c1Cl	-37%	-24%	-11%	-29%	-6%
Cc1ccc(NC(=O)c2cccc(Cl)c2)nc1	20%[10 µM]	-26%	-3%	-25%	1%
CCn1nc(C)c2c(-c3ccccc3)cc(=O)n(C(C)C(=O)Nc3ccc(OC)c(OC)c3)c21 (stereo not drawn)	·	16µM*	·	10µM*	1%
COc1ccc(C(=O)Nc2ccccc2C(=O)Nc2cc(C)ccn2)cc1	?	18µM*	?	?	·
COc1ccc(C2(C(=O)NCCCN(C)C)CCOCC2)cc1	-37%	0%	-4%	18%	4%
